Screening results as filed in PubChem.
A selection: hits, their analogues and other compounds. The true share with any hit is near 1.1%.
Menin-MLL FL inh = qHTS Assay for Inhibitors Targeting the Menin-MLL Interaction in MLL Related Leukemias: Competition With Fluorescein Labeled MLL-derived Peptide | Fluorescence polarization, fluorescein-MLL peptide displacement from menin | FP activity change, % at 61.4 µM | 290,000 tested, under 10 active | AID 1766, 2009; active = well fitted curve in the direction sought with a large enough effect in the polarisation, not every such curve was filed as active; inconclusive = small, poorly fitted or top-dose-only effect, or effect the other way, or a change in a side signal; inactive = no such curve, though single readings can be large or run the other way; the % refers to the polarisation
Menin-MLL TR inh = qHTS Assay for Inhibitors Targeting the Menin-MLL Interaction in MLL Related Leukemias: Competition With Texas Red Labeled MLL-derived Mutant Peptide | Menin + Texas Red MLL mutant peptide, fluorescence polarization | Potency, µM (series often up to 61.6 µM), most hits filed as inhibitors | actives 0.23% (n = 270,000) | AID 1768, 2009; active = well fitted inhibition curve with a large enough effect in the polarisation, with a control signal flat, not every such curve was filed as active; inconclusive = small, poorly fitted or top-dose-only effect, or effect the other way, or a change in a side signal; inactive = no such curve, though single readings can be large or run the other way; the % refers to the polarisation
Target sequence (O00255 whole entry, looked up): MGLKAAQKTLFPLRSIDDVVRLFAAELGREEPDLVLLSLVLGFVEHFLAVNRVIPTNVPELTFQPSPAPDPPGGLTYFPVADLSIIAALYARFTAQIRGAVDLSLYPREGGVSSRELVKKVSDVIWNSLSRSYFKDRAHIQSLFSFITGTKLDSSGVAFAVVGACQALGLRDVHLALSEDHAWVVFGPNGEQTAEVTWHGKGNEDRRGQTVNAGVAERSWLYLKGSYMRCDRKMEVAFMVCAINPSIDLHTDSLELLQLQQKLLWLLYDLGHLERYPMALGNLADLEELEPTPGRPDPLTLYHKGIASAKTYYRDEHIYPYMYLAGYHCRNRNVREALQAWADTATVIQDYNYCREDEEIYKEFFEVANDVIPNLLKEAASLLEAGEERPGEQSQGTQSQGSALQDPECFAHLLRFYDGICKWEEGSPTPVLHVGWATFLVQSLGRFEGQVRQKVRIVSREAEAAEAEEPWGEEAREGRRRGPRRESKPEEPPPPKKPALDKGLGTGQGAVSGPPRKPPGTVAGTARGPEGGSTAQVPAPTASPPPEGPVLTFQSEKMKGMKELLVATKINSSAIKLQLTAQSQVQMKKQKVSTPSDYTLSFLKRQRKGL
KCNH2 3.1 block = qHTS for Inhibitors of KCHN2 3.1: Mutant qHTS. U2OS KCNH2 3.1, thallium flux FluxOr; stronger effect = lower value. activity change, % (tested at about 1.8 µM). actives 0.95% (n = 340,000);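 active = maximum activity change below -70%; inconclusive = maximum activity change from -70% to -50%; inactive = maximum activity change above -50%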;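 note: thallium influx rate constant from kinetic fluorescence after stimulation buffer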
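We transduce U2OS cells with the mutant 3.1 virus, culture them overnight, load FluxOr with Red40 quencher for 45 min, then add stimulation buffer and read kinetically for 2 min to derive a normalized rate constant.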
MLL CXXC-DNA inh = qHTS Fluorescence Polarization Assay for Inhibitors of MLL CXXC domain - DNA interaction | Histone-lysine N-methyltransferase 2A (Homo sapiens), Q03164 | MLL-CXXC / FITC-HOXA9 DNA fluorescence polarization | Potency, µM (highest dose often 115 µM), usual class: inhibitors | actives 0.037% (n = 290,000) | AID 2662, 2010; active = well fitted inhibition curve with a large enough effect in the polarisation, with a control signal flat, not every such curve was filed as active; inconclusive = small, poorly fitted or top-dose-only effect, or effect the other way, or a change in a side signal; inactive = no such curve, though single readings can be large or run the other way; the % refers to the polarisation
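Fluorescence polarization: 7 uM MLL-CXXC (stock) preincubated 5 min with compounds, then 50 nM fluorescein-HOX-A9 DNA (stock) added; 30 min ambient. Buffer 50 mM Tris-HCl pH 7.5, 50 mM NaCl, 1 mM DTT, 0.05% BSA.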
hERG WT inh = qHTS for Inhibitors of KCHN2 3.1: Wildtype qHTS. Voltage-gated inwardly rectifying potassium channel KCNH2 (Homo sapiens), Q12809. U2OS, BacMam KCNH2, thallium flux FluxOr; stronger effect = lower value. activity change, % at 1.84 µM. actives 0.37% (n = 340,000);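 active = maximum activity change below -70%; inconclusive = maximum activity change between -70% and -50%; inactive = maximum activity change above -50%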
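U2OS cells transduced with wild-type KCNH2 virus are loaded with FluxOr dye for 45 min, and thallium flux is measured in kinetic reads before and after stimulation buffer. Rate constants are normalized to DMSO controls.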
Each line names hits and unclear results; the compound was inactive in the other large screens.

C=CCN(CC=C)CCOc1ccc(OC(C)C)cc1	none
CCc1ccc(CN2CCC(n3nccc3NC(=O)c3ccccc3Cl)CC2)cc1	KCNH2 3.1 block -103, hERG WT inh -97 (no result: Menin-MLL FL inh, Menin-MLL TR inh)
CCCCc1ccc(/C(C)=N/Nc2cc(N3CCOCC3)nc(C)n2)cc1	KCNH2 3.1 block -82
CCN(CCn1cccn1)C(=O)CCc1nnc(-c2ccccc2)o1	none
CC(NC(=O)CCNS(=O)(=O)c1ccccc1)c1ccccc1 (stereo not drawn)	hERG WT inh -156
CCN(CC)c1ccc2cc(-c3nc4ccccc4[nH]3)c(=O)oc2c1	Menin-MLL FL inh inconclusive, Menin-MLL TR inh inconclusive, KCNH2 3.1 block -112, MLL CXXC-DNA inh inconclusive, hERG WT inh -93
Nc1nn(-c2ccccc2)nc1C(=O)OCc1ccccc1	none (no result: Menin-MLL TR inh)
N#Cc1ccc(NC(=O)CN2CCN(c3ccccn3)CC2)cc1	KCNH2 3.1 block -76
O=C(CSc1nnnn1-c1ccccc1)Nc1ncc(Cc2ccccc2Cl)s1	none
CCOC(=O)c1csc(NC(=O)CSc2nnnn2-c2ccc3c(c2)OCCO3)n1	hERG WT inh -118
Cc1ccc(S(=O)(=O)CC2CSc3nnc(C)c(=O)n32)cc1 (stereo not drawn)	KCNH2 3.1 block -93.2
Cc1ccc(NC(=O)CN2CCOCC2)c(Br)c1	none
CS(=O)(=O)NCCSCc1ccccc1	none
O=C(O)c1ccccc1C(=O)c1cccc2ccccc12	none
c1nc2nc(Nc3ccc(N4CCOCC4)cc3)nc(NC3CCCCC3)c2[nH]1	Menin-MLL TR inh inconclusive (no result: KCNH2 3.1 block, MLL CXXC-DNA inh, hERG WT inh)
CC(C)(C)NCC(O)(c1ccc(Cl)cc1)c1ccc(Cl)cc1	none
Cc1ccc(NC(=O)CN2C(=O)S/C(=C\c3cc(C)n(C)c3C)C2=O)cc1	KCNH2 3.1 block -93
COc1cc(Br)cc(CN2CCN(C/C=C/c3ccccc3)CC2)c1O	KCNH2 3.1 block -71
C=CC1=C2C=C(C3CC3)N(CCCOC(C)C)C=C2C(=O)C(C)(OC(=O)c2ccco2)C1=O (stereo not drawn)	none (no result: KCNH2 3.1 block, MLL CXXC-DNA inh, hERG WT inh)
CCC(=O)N1CC2(CC(c3cccc(NC(=O)COc4ccc(Cl)cc4)c3)=NO2)C[C@@H]1C(N)=O (stereo partly drawn)	none (no result: Menin-MLL TR inh, KCNH2 3.1 block, hERG WT inh)
Cc1ccccc1C(=O)N1CCN(S(=O)(=O)c2ccccc2)CC1	none
COc1cccc(CC2(CO)CCCN(Cc3cc(F)ccc3-n3cccn3)C2)c1 (stereo not drawn)	KCNH2 3.1 block -105, MLL CXXC-DNA inh inconclusive, hERG WT inh inconclusive
COc1ccc(NC(C)=[N+](C)CCNS(=O)(=O)c2ccc(Cl)cc2)cc1Cl	none
Cc1cc(N2CCN(S(=O)(=O)c3ccc(Cl)c(Cl)c3)CC2)c2ccccc2n1	Menin-MLL TR inh inconclusive, KCNH2 3.1 block -113.2, hERG WT inh inconclusive
Cc1ccc(C)c(CNc2ccc(S(=O)(=O)N3CCCCC3)cc2)c1	KCNH2 3.1 block -100, hERG WT inh -155 (no result: Menin-MLL FL inh, Menin-MLL TR inh, MLL CXXC-DNA inh)
CC(C)c1ccc(NC(=O)CCNC(=O)N2CC(=O)Nc3ccccc32)cc1	none (no result: Menin-MLL FL inh, Menin-MLL TR inh)
COC1(OC)N=C(N)C2(C#N)C(c3ccccc3)NC(C)=CC12C#N (stereo not drawn)	none
Cc1ccc(N2C(=O)c3ccc(C(=O)N4CCN(Cc5ccccc5)CC4)cc3C2=O)cc1	KCNH2 3.1 block -202, hERG WT inh -145 (no result: Menin-MLL TR inh)
CCOC(=O)c1c(C)oc2c1c(C=NCc1ccccn1)c(O)c1ccccc12	Menin-MLL FL inh inconclusive, Menin-MLL TR inh 3.5µM
C[C@H](CO)N1C[C@H](C)[C@@H](CN(C)S(=O)(=O)c2ccccc2)Oc2ccc(NC(=O)Cn3cnnn3)cc2C1=O	KCNH2 3.1 block -92.4 (no result: Menin-MLL FL inh, Menin-MLL TR inh, MLL CXXC-DNA inh)
Cc1ccccc1CS(=O)(=O)Cc1ccc(C(=O)NCCc2ccccc2)o1	KCNH2 3.1 block -71
CN1C(=O)/C(=C\c2ccccc2F)Sc2ccc(C(=O)NC3CCN(Cc4ccccc4)CC3)cc21	KCNH2 3.1 block -81, hERG WT inh -83
CCOc1ccc(NC(=O)CN2C(=O)CSC2=O)cc1	KCNH2 3.1 block -89.9
O=C(N/N=C/c1ccc2c(c1)OCO2)C1COc2ccccc2O1 (stereo not drawn)	none
COC/C=C/C1=CC2=CC(=O)C(C)(OC(=O)c3cnc4ccccc4n3)C(=O)C2=CN1C1CCCC1 (stereo not drawn)	none (no result: KCNH2 3.1 block, MLL CXXC-DNA inh, hERG WT inh)
COC(=O)c1ccc(CN2CCC(CO)(CCOc3ccccc3)CC2)cc1	KCNH2 3.1 block -97.0
C[C@@H]1CN([C@H](C)CO)C(=O)CCCn2nncc2CO[C@@H]1CN(C)C(=O)c1ccccc1	none (no result: Menin-MLL FL inh, Menin-MLL TR inh, MLL CXXC-DNA inh)
O=C(CN1CCCCCC1)Nc1ccc(F)c(F)c1	none
O=C(NC(=S)Nc1ccc(CN2CCCCC2)cc1)c1cc2ccccc2o1	KCNH2 3.1 block -94.0 (no result: Menin-MLL TR inh)
CC(=O)OC[C@H]1O[C@@H](Oc2cc(O)cc3oc(-c4ccc(O)cc4)cc(=O)c23)[C@H](O[C@@H]2O[C@@H](C)[C@H](O)[C@@H](O)[C@H]2O)[C@@H](O)[C@@H]1O	none (no result: Menin-MLL FL inh, Menin-MLL TR inh, MLL CXXC-DNA inh)
N#Cc1sc2nc(C3CC3)cc(-c3ccc(Cl)cc3)c2c1N	KCNH2 3.1 block -72
O=c1cc(-c2cccc(F)c2)[nH]c2cc(F)ccc12	none (no result: KCNH2 3.1 block, MLL CXXC-DNA inh, hERG WT inh)
CC(C)NC(=O)N(C)C[C@H]1Oc2ccc(NC(=O)Nc3ccccc3)cc2C(=O)N([C@@H](C)CO)C[C@@H]1C	KCNH2 3.1 block -145.1 (no result: Menin-MLL FL inh, Menin-MLL TR inh, MLL CXXC-DNA inh)
O=C(N/N=C\C=C\c1ccc2c(c1)OCO2)C1COc2cc3ccccc3cc2O1 (stereo not drawn)	Menin-MLL TR inh 20µM
Cc1ccc(C(=O)N/C(=C\c2ccc(Cl)cc2)C(=O)NCCN2CCOCC2)cc1	KCNH2 3.1 block inconclusive, hERG WT inh -93
O=C(CN1CCCC1)Nc1ccccc1Sc1ccc(Cl)cc1	KCNH2 3.1 block -90.2
CN(C)C1=NCCN1CCc1ccc(F)cc1	none (no result: Menin-MLL FL inh, Menin-MLL TR inh, MLL CXXC-DNA inh)
O=C(NC12CC3CC(CC(C3)C1)C2)c1ccc(S(=O)(=O)N2CCOCC2)cc1	KCNH2 3.1 block -109.3
CCN(CC)c1ccc2cc(-c3nnc(-c4ccccc4)o3)c(=O)oc2c1	Menin-MLL FL inh inconclusive, MLL CXXC-DNA inh inconclusive, hERG WT inh -96
